Measurements from PubChem BioAssay AID624320 (Broad Institute, 2012).
Calls of active or inactive are those of the source.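 The calls were made as follows: active = compounds lowering absorbance whose fitted half-effect dose is at most twice the highest valid tested dose; inconclusive = flat fit between 30 and 70% inhibition, or poor fit; inactive = the rest, including opposite-direction activity.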

Biological target: Protein disulfide-isomerase A6 (Homo sapiens) (UniProt Q15084)
Assay: ERp5 reductase inhibition selectivity check, dose response, selectivity assay for PDI inhibitor antithrombotic project, biochemical, insulin aggregation absorbance, dry powder samples (AID 624320)

Protein disulfide-isomerase A6 (Homo sapiens), sequence (Q15084 whole entry, looked up): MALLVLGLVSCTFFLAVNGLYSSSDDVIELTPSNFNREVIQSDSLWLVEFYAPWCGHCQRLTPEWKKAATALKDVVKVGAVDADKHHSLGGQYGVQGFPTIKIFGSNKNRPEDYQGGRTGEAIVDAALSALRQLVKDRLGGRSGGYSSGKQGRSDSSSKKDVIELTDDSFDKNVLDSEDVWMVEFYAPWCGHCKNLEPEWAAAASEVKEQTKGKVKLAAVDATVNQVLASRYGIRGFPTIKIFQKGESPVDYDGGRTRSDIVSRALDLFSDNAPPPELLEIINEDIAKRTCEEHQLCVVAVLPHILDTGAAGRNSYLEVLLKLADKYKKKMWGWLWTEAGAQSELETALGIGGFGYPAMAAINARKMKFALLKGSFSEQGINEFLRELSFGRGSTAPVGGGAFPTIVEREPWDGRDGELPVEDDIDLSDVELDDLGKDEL

C[C@H]1CN([C@@H](C)CO)C(=O)c2cccc(NS(C)(=O)=O)c2O[C@H]1CN(C)Cc1ccc(Oc2ccccc2)cc1
outcome: inactive
